Drawing on PubChem BioAssay (Tox21), this text covers Potency and activity change, negative = cytotoxicity for 40 compounds.

Inconclusive results are not listed. Entries that show only a call come without a potency. Unmarked numbers belong to inactive results. Calls of active or inactive are those of the source. The call rests on the fitted dose curve; in most records, active means well fitted cell-killing curve with a large enough effect in the repeat runs; inconclusive means weak or mixed curves, or effect the other way; inactive means flat fitted curve, though single readings scatter.
Potency means the concentration at half of the fitted maximal effect.

This assay can be described thus: Nuclear factor erythroid 2-related factor 2/antioxidant responsive element (Nrf2/ARE) small molecule agonists: qHTS cell viability counter screen in human keratinocytes (AID 1919968). Further: nearly all actives have a fitted effect of over 55% in size. The settings on record: KeratinoSens HaCaT ARE cells viability, CellTiter-Fluor, 24 h; series mostly up to 92.4 µM. The source says: U.S. Tox21 Program National Center for Advancing Translational Sciences [NCATS] Division of Preclinical Innovation [DPI] U.S. Environmental Protection Agency [EPA] National Institutes of Environmental Health Sciences [NIEHS] National Toxicology Program [NTP] U.S. Food and Drug Administration [FDA] Tox21 Assay Overview: Oxidative stress has been implicated in the pathogenesis of a variety of diseases ranging from cancer to neurodegeneration. The antioxidant response element (ARE) signaling pathway plays an important role in the amelioration of oxidative stress. The KeratinoSens (Givaudan, Switzerland) is an in vitro test method which quantifies luciferase induction as a measure of activation of Keap1-Nrf2-antioxidationt/electrophile response element (ARE) dependant pathway in HaCaT human keratinocytes stably transfected with a selectable plasmid. The KeratinoSens assay is a cell-based assay with a reporter cell line to detect potential skin sensitizers by their ability to induce the Nrf2/ARE-response. The activation of the report gene under culture conditions can be detected by ONE-Glo Luciferase Assay System (Promega, Madison, WI). This cell line has been used to screen the Tox21 10K compound library to identify agonists that induce oxidative stress. The cytotoxicity of the Tox21 compound library against the KS-ARE cell line was tested in parallel by measuring the cell viability using CellTiter- Fluor assay system (Promega, Madison, WI) in the same wells.
Tox21 Assay Protocol Summary: HaCaT derived cell line KeratinoSens were dispensed at 1,500 cells/5uL/well in 1536-well white wall/solid bottom plates using a Multidrop Combi (ThermoFisher Scientific, Waltham, MA) dispenser. After the assay plates were incubated at 37 C/5% CO2 for 5 h, 23 nL of compounds dissolved in DMSO, positive controls or DMSO only was transferred to the assay plate by a pintool workstation (Kalypsys, San Diego, CA). The plates were incubated at 37 C/5% CO2 for 23 h, followed by addition of 1uL/well of CellTiter-Fluor reagent into the assay plates using a Flying Reagent Dispenser (Aurora Discovery, San Diego, CA) for cell viability readout that measures cytotoxicity. After 1 h incubation at 37 C/5% CO2 the fluorescence intensity was measured using a ViewLux (PerkinElmer, Shelton, CT) plate reader.
(In general: qHTS replaces the single test concentration by a dilution series.)
As to `CCOC(=O)C1=NN(c2ccc(Cl)cc2Cl)C(C)(C(=O)OCC)C1` (stereo not given), the Potency result was “inactive”.
Still for that read-out and setting: the same measure for `CC(C)C(O)C(C)(C)CO` (stereo not given): “inactive”.
`C=CN1CCCCCC1=O`: the Potency result was “inactive”.
The same measure, in the same setting: then `Nc1ccn([C@@H]2O[C@H](CO)[C@@H](O)C2(F)F)c(=O)n1`, with “inactive”; and `O=C(CCCN1CCN(c2ccccn2)CC1)c1ccc(F)cc1`, with “inactive”.
Still for that read-out and setting: the same measure for `O=C1O[C@@H]2[C@@H](O)[C@H](O)O[C@@H]2[C@H]1O`: “inactive”.
As for `CCCCC(CC)(CO)CO`, the Potency entry was “inactive”.
Turning to `CCc1nn(C2CCCCC2)c2cc(C3(C#N)CCC(C(=O)O)CC3)ccc12` (stereo not given), the Potency result is “inactive”.
With `O=C(CN1CCN(Cc2ccc3c(c2)OCO3)CC1)N1c2ccccc2Sc2ccccc21`, the Potency entry was “inactive”.
The same measure, in the same setting: the same measure for `O=C(O)c1cccc(-c2noc(-c3ccccc3F)n2)c1`: “inactive”; for `NCc1ccco1`: “inactive”.
Consider `CN1CCN(Cc2cc(-c3ccc4[nH]c(=O)oc4c3)co2)[C@@H](c2ccc(F)cc2)C1`, for which the Potency is 26.3 µM (active).
On the same count and under the same terms, then `CC(C(=O)O)c1ccc(-c2ccccc2)c(F)c1` (stereo not given), with “inactive”; and `C/C=C(\C)C(=O)OCCc1ccccc1`, with “inactive”; and `CC(C)(C)N(CCO)CCO`, with “inactive”.
The same measure, in the same setting: then `OC(CCN1CCCCC1)(c1ccccc1)c1ccccc1`, with “inactive”; and `CCN(O)CC`, with “inactive”.
Take `O=C(N[C@@H](Cc1ccccc1)[C@@H](O)C(=O)N1C[C@@H](O)[C@@H](O)C1)c1cc2cc(Cl)ccc2[nH]1`: the Potency entry was “inactive”.
Same read-out and setting: the same measure for `CN1CCC(=C2c3ccccc3CCc3sccc32)CC1`: “inactive”; for `O=C1c2ccccc2S(=O)(=O)N1CCCCN1CCN(c2ncccn2)CC1`: “inactive”; for `C=Cc1ccccc1C=C`: “inactive”.
The same measure, in the same setting: the same measure for `CCCSS/C(CCO)=C(\C)N(C=O)Cc1cnc(C)nc1N`: “inactive”; for `C[Si](NC1CCCCC1)(NC1CCCCC1)NC1CCCCC1`: “inactive”; for `CC(C)(C)C(=O)CC(=O)C(C)(C)C`: “inactive”.
The same measure, in the same setting: then `O=[N+]([O-])c1ccc(CO)cc1`, with “inactive”; and `CNCc1ccccc1`, with “inactive”; and `COC(=O)c1ccccc1Cl`, with “inactive”.
Take `CN(C)[C@@H]1C(=O)C(C(=O)NCN2CCCC2)=C(O)[C@@]2(O)C(=O)C3=C(O)c4c(O)cccc4[C@@](C)(O)C3C[C@@H]12` (stereo not given in full): the Potency entry was “inactive”.
In the case of `O=C(O)c1ccc[n+]([O-])c1`, the Potency entry is “inactive”.
Still for that read-out and setting: the same measure for `O=C(c1ccco1)N1CCNCC1`: “inactive”; for `C#CC(C)(CC)OC(=O)c1ccccc1C(=O)O` (stereo not given): “inactive”; for `C(=C/c1ccccc1)/c1ccccc1`: “inactive”.
Same read-out and setting: the same measure for `CC(=O)Nc1cccc(C)c1`: “inactive”.
For the compound `NC1CCN(c2cccc(Cl)n2)CC1`, the Potency entry was “inactive”.
The same measure, in the same setting: the same measure for `CCCCCCCCCCCCCCCCOS(=O)(=O)O`: “inactive”; for `CCOC(=O)C1=C(C)NC(C)=C(C(=O)OC)C1c1cccc([N+](=O)[O-])c1` (stereo not given): “inactive”.
Consider `NCCCNCCSP(=O)(O)O`, for which the activity change, negative = cytotoxicity was -4.44% [at 8.39 µM].
For the compound `CC1(C)CCC(C)(C)c2cc(NC(=O)c3ccc(C(=O)O)cc3)ccc21`, the Potency result was “inactive”.
Same read-out and setting: the same measure for `CCN(CC)CCNC(=O)c1cc(S(C)(=O)=O)ccc1OC`: “inactive”.
Same read-out and setting: the same measure for `CN(C)CCCOc1nn(Cc2ccccc2)c2ccccc12`: “inactive”.
